# Screening data as filed in PubChem BioAssay.
# The list is not random: actives were taken first. Their share in the collection is about 1.9%.
# BaF3 tox: counter-screen for JAK2V617F inhibitors: parental Ba/F3 viability inhibitors; 1.1% of 220,000 active; CellTiter-Glo ATP luminescence; inhibition, % at 5.6 µM; AID 1486;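 active = inhibition above a per-campaign cutoff, the mean inhibition of all tested compounds plus 3 SD, cut at about 27% in these data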;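 note: 0% = DMSO wells and 100% = JAK Inhibitor I control wells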
# KLF5 inh: suppresses KLF5 promoter-driven expression; AID 1700; inhibition, % at 5 µM; DLD-1 KLF5 promoter-luciferase reporter, luminescence; 0.23% of 290,000 active;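 active = inhibition above a per-plate limit of that plate's mean compound inhibition plus 3 SD, cut at about 60% in these data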;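 note: 0% = DMSO wells and 100% = LY294002 at 200 µM; higher means less KLF5 promoter-driven luciferase light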
# APP 5UTR inh: APP translation inhibition; SH-SY5Y APP 5'UTR-luciferase reporter, luminescence; inhibition, % at 2 µM; 0.82% of 190,000 active; AID 1285;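 active = inhibition above a set limit, derived from the sample mean plus 3 SD, cut at about 45% in these data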
# Ba/F3 V617F tox: reduce viability of Ba/F3 cells dependent on JAK2V617F. Ba/F3 EpoR-JAK2V617F viability, ATP luminescence. inhibition, % at 5.6 µM. 1.1% of 220,000 active;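 active = inhibition above the campaign mean plus 3 SD over all tested compounds, cut at about 24% in these data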;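 note: cytokine-independent growth of Ba/F3 cells driven by EpoR plus mutant JAK2; 0% = DMSO-treated cells and 100% = JAK inhibitor I control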
# IEC-6 tox: counter-screen for KLF5 inhibitors: cytotoxicity in IEC-6 cells; 0.78% of 290,000 active; IEC-6 cytotoxicity, luminescence viability; inhibition, % at 5 µM; in the data active = inhibition above about 22%;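 note: 0% = plate median of test compound wells and 100% = cytotoxic reference compound wells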
# The depositor's hits bear a star; · = no result given.
SMILES,BaF3 tox,KLF5 inh,APP 5UTR inh,Ba/F3 V617F tox,IEC-6 tox
O=C(COC(=O)/C=C/c1ccccc1)Nc1cc(C(F)(F)F)ccc1N1CCOCC1,2.1,-15.0,-11.8,-1.2,-1.0
CCN(CCCNC(=O)CNC(=O)c1nn(-c2ccc(OC)cc2OC)c(=O)c2ccccc12)c1cccc(C)c1,·,-9.9,·,·,0.4
Cc1ccc(-c2nnc(COC(=O)c3cccs3)o2)cc1,·,-7.9,·,·,5.0
CCOC(=O)c1ccc2c(c1)n(CC)c(/C=C/Nc1ccccc1)[n+]2CC,50.1*,-14.4,-0.9,35.6*,0.2
O=S(=O)(NCc1ccncc1)c1ccc(Br)s1,62.2*,14.0,27.7,46.9*,13.3
O=C(Nc1ccc2c(c1)OCCO2)c1cccc2nc3ccccc3nc12,2.3,-16.9,45.7*,-2.0,1.0
FC(F)(F)c1cc(-c2ccccc2)nc(N2CCCCCC2)n1,2.6,-4.2,-4.9,0.1,4.4
COc1ccccc1/C=C/C(=O)OCC(=O)Nc1cc(C(F)(F)F)ccc1N1CCOCC1,1.0,-4.4,61.2*,-1.9,-2.4
Clc1ccc(Cn2ncc3c(NCc4ccco4)ncnc32)c(Cl)c1,14.6,12.2,9.0,6.1,27.9*
O=[N+]([O-])c1c(Nc2ccccn2)cc(Cl)c2nonc12,-1.1,-13.3,·,0.5,62.6*
CCCC1=[N+](CC)CCn2c(C)ccc21,63.8*,-54.5,-17.1,61.2*,-3.7
CCn1nc(C)c(CNC(=O)c2cc(COc3ccc(F)cc3Cl)on2)c1C,63.9*,-6.7,·,66.9*,9.0
CCOC(=O)c1c(C)nc2ccc(C)cn12,5.0,-68.4,-3.9,-2.3,-2.4
CC[n+]1c(/C=C/N(C)c2ccccc2)oc2ccc(F)cc21,71.6*,21.8,-4.8,79.2*,5.9
CN1/C(=C\C(=O)COC(=O)Cn2nnc(-c3ccccc3)n2)C(C)(C)c2ccccc21,63.0*,-19.5,14.6,62.8*,2.9
Cc1nn(CC(N)=O)c(=O)c2ccccc12,44.5*,-9.4,-6.6,19.6,-7.5
O=C(Cn1c(-c2ccccc2)c[n+]2ccsc12)c1ccccc1,60.2*,12.6,4.0,69.5*,3.3
Cc1ccccc1N/N=C/c1sc(=O)n(Cc2cccc(C(=O)O)c2)c1Cl,-1.9,19.4,·,-2.9,-2.1
COc1ccccc1N1C(=O)CC(N2CCN(c3ccc(Cl)cc3)CC2)C1=O (stereo not given),·,5.2,·,·,4.1
OCCNc1ncnc2c1cnn2Cc1ccccc1,·,-27.2,·,·,-2.5
NC(=O)COn1c(SCC(N)=O)nc2ccccc2c1=O,-0.2,-8.8,·,-2.1,1.8
c1ccc(CSc2nnc3ccc(-c4ccncc4)nn23)cc1,2.7,-8.1,-10.0,3.5,4.5
CC(C)(C)C(=O)NC(=S)Nc1cccc(C(=O)O)c1,10.4,-182.2,-85.9,1.3,-4.5
Cc1ccccc1Cn1nnc(C(=O)Nc2cccc(C)c2C)c1N,31.9*,7.2,13.3,25.9*,7.1
Oc1ccc(/C=N/Nc2ccnc3cc(Cl)ccc23)c(O)c1O,·,-21.4,·,·,2.1
SMILES,BaF3 tox,KLF5 inh,APP 5UTR inh,Ba/F3 V617F tox,IEC-6 tox
CC1CC(C)CN(C(=O)c2ccc(S(=O)(=O)N3CC(C)CC(C)C3)cc2)C1 (stereo not given),·,16.8,·,·,-1.5
CCC(=O)N1CCN(c2ccc(NC(=O)c3ccco3)cc2Cl)CC1,·,-59.4,·,·,1.8
CC(C)N(CC(O)COc1ccc(CC(N)=O)cc1)CC(O)COc1ccc(CC(N)=O)cc1 (stereo not given),·,-28.3,·,·,0.9
O=C1c2ccccc2C(=O)N1CC1=NCCc2ccccc21,41.6*,-38.1,15.2,14.9,-0.5
CCC(=O)N/C(N)=N/c1nc(C)c2cc(OC)ccc2n1,27.4*,-34.9,-27.4,23.1,2.7
Cc1ccc2c(c1)N(CC(=O)NC1CCCCCC1)C(=O)c1cccnc1O2,·,-19.0,·,·,-3.3
C=CCNc1nc2c(c(=O)[nH]c(=O)n2C)n1CCOc1ccccc1,·,-10.9,·,·,0.1
O=C1c2ccccc2C(=O)N1C/C=C/c1ccccc1,7.9,1.1,6.0,4.8,-3.7
O=C1CC(c2cc(Br)ccc2F)c2cc3c(cc2N1)CCC3 (stereo not given),4.3,-0.5,40.8,-3.8,-6.2
CN(C)CCCN(C(=O)CCOc1ccccc1)c1nc2ccc(F)cc2s1,8.1,-10.6,32.7,26.4*,1.0
Cc1ccc(C(=O)N/C(=C\c2ccc(-c3ccc(Cl)cc3)o2)C(=O)NCCCN(C)C)cc1,103.8*,-22.8,2.1,15.8,44.1*
Nn1cnnc1N/N=C/c1cc(Br)cc(Br)c1O,2.8,-33.0,15.6,9.2,30.6*
CCCc1cc(N2CCCC(C(=O)Nc3c(OC)cccc3OC)C2)n2ncnc2n1 (stereo not given),3.1,-6.9,50.3*,-4.5,4.5
CC(C)CCN1CCN(Cc2ccc(C#CCCO)cc2)CC1CCO (stereo not given),0.7,-27.8,-1.6,1.7,1.0
Nc1ccc(Nc2ccc([N+](=O)[O-])cc2[N+](=O)[O-])cc1,4.7,-19.9,-8.6,1.3,-2.4
CCOc1cccc(CN2CCC(Oc3ccc(C(=O)NCc4ccccn4)cc3)CC2)c1,·,-11.4,·,·,-2.4
CCOC(=O)c1c(NC(=O)c2ccc(S(=O)(=O)N3CCOCC3)cc2)sc2c1CCN(C)C2,32.9*,-14.1,-2.3,-3.5,2.0
CC1=CC(C)(C)N(S(=O)(=O)c2ccc(C)cc2)c2ccc(C)cc21,36.5*,44.5,50.0*,50.5*,10.2
COc1cc2ncnc(NCc3ccc(C)o3)c2cc1OC,3.1,-8.7,-4.3,0.6,9.6
COc1ccc2[nH]c(C)c(CCN(Cc3cccs3)C(=S)Nc3ccccc3)c2c1,46.5*,-3.9,1.0,33.8*,2.1
O=C(Nc1nnc(SCc2ccc(F)cc2)s1)c1ccccn1,14.2,3.8,43.9,2.6,77.6*
COC(=O)Nc1nc2ccc(C(=O)c3ccc(F)cc3)cc2[nH]1,18.5,17.3,·,51.4*,20.1
COc1ccc(CC(=O)Nc2ccc(OC)nc2)cc1,5.0,-13.9,-2.2,-2.7,-3.7
CCNC(=S)N(CCCO)Cc1cc2cc3c(cc2[nH]c1=O)OCCO3,·,-18.7,·,·,-5.6
Cc1sc2ncnc(NC3CCN(Cc4ccccc4)CC3)c2c1C,33.9*,-7.4,4.5,32.5*,16.3
SMILES,BaF3 tox,KLF5 inh,APP 5UTR inh,Ba/F3 V617F tox,IEC-6 tox
COc1ccc(C)cc1NC(=O)c1nnn(Cc2cccc(C(F)(F)F)c2)c1N,36.9*,39.6,0.9,23.7*,-3.5
CCCC(=O)Nc1sc2c(c1C#N)CCCCC2,5.1,-162.1,-14.2,1.4,5.1
CC[n+]1c(/C=C/N(C)c2ccccc2)oc2ccccc21,72.0*,6.1,1.9,85.6*,19.7
Cc1cccc(C)c1NC(=S)N(CCCN1CCOCC1)Cc1cccnc1,2.1,-23.5,-10.7,-1.2,2.3
Oc1ccccc1-n1nc2ccc3nonc3c2n1,-0.9,-43.8,·,-1.1,-6.6
N/C(=N/O)c1ccccc1N1CCC(Cc2ccccc2)CC1,68.7*,-5.0,-44.8,71.7*,-7.9
CCC1C/C(=C\c2cccnc2)C(=O)/C(=C/c2cccnc2)C1 (stereo not given),4.5,-12.0,94.8*,5.9,30.2*
